Luciferase inh: firefly luciferase inhibition; P08659; purified firefly luciferase, luminescence, 8 min; Potency, µM (highest dose often 57.1 µM), for inactives: at the highest dose activity change, negative = inhibition, actives largely listed as inhibitors; hit rate 2.2% among 72,000; AID 411; note: nearly all actives have a fitted effect of over 40% in size
Target sequence (P08659 whole entry, looked up): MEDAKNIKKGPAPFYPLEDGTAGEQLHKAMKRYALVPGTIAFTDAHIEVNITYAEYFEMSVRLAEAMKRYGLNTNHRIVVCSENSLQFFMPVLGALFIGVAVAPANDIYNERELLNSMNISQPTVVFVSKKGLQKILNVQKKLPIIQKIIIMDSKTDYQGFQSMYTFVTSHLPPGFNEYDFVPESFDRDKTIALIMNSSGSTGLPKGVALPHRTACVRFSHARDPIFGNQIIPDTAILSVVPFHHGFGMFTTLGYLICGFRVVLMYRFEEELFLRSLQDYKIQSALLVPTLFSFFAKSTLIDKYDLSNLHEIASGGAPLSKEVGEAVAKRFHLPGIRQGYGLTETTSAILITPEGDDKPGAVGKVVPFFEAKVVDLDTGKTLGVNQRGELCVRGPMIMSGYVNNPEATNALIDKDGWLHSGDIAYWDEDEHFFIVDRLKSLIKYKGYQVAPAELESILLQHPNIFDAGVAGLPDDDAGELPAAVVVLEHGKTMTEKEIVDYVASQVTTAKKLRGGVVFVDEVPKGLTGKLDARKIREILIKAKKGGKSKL
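qHTS concentration-response profiling: light output of P. pyralis luciferase with luciferin and 10 uM ATP, imidazole buffer pH 7.2. Read by luminescence after 8-min room-temperature incubation.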
p53ts 39C kill: cytotoxicity in p53ts cells at nonpermissive temperature. Potency, µM (series often up to 46.1 µM), for the others: at the top dose activity change, negative = cell killing, most hits filed as cytotoxic. AID 902. H1299-p53A138V viability at 39C, ATP luminescence, 24 h. hit rate 1.5% among 130,000; note: nearly all actives have a fitted effect of over 55% in size
p53ts 32C kill: kills p53ts cells at the permissive temperature; hit rate 0.93% among 130,000; Potency, µM (doses to about 46.1 µM), for the others: at the top dose activity change, negative = cytotoxicity, most hits filed as cytotoxic; AID 924; H1299-p53A138V at 32C, ATP luminescence viability, 24 h;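 note: 0% = DMSO and -100% = full killing by reference compound; nearly all actives have a fitted effect of over 55% in size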
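H1299-p53 A138V cells (temperature-sensitive p53) exposed 24 h to up to 46 uM compound at 32C, where p53 is wild-type in conformation. Viability read as ATP luminescence and normalised to DMSO and 100 uM tamoxifen. AC50 fitted with the Hill equation.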
* marks the source's active call; other numbers are inactive results; ? = inconclusive; / = not tested or not shown; [ ] = dose if it differs, or a comment. An excerpt weighted towards active compounds, which were near 2.6% of everything screened. Calls come from the whole dose curve; as a rule, active = well fitted curve in the direction sought with a large enough effect; inconclusive = small, poorly fitted or top-dose-only effect, or another doubt; inactive = no such curve, though single readings can be large; an effect the other way counts as inactive or inconclusive. Unless noted, % is set by controls: 0 for no effect and ±100 for the full control effect; potency is the fitted concentration of half-maximal effect.

SMILES	Luciferase inh	p53ts 39C kill	p53ts 32C kill
COc1ccccc1-c1nnc(Nc2nc3c(OC)cccc3s2)o1	?	?	4%
COc1cccc(CNC(=O)Cn2c(=O)n3nc(-c4cccc(F)c4)nc3c3ccccc32)c1	/	-29%	-5%
CN(C)c1cc(-c2cccc(NS(C)(=O)=O)c2)ncn1	0%[2.29 µM]	?	?
CN(C)c1ccc(/C=C/c2noc(-c3ccccc3O)n2)cc1	/	-3%	-21%
CCCCC(CC)CNC(=O)CCCCCn1c(=O)[nH]c2ccsc2c1=O (centres undefined)	/	3%	16%
CSc1ccccc1NC(=O)C1=CC(c2ccc3c(c2)OCO3)=NS(=O)(=O)N1C	/	-8%	-4%
Cc1nc(CSc2nnc(C)s2)cs1	0%	-2%	22%
COc1ccc(-c2cc(C(=O)NCCc3ccccc3)c3c(-c4ccccc4)[nH]nc3n2)cc1OC	/	13µM*	?
COc1ccccc1Nc1nc(N)nc(CSc2nncn2C)n1	2%	-3%	-5%
CCOC(=O)c1nc(S(C)(=O)=O)ncc1N1CCOCC1	1%	9%	-6%
COc1ccc(C(=O)/C=C/c2cn(CC(O)CN(CC(C)C)CC(C)C)c3ccccc23)cc1 (centres undefined)	/	-14%	-6%
O=C(Nc1cccnc1)c1ccc(Oc2ccccc2)cc1	13µM*	?	?
CCOC(=O)c1ccc(NC(=O)c2cc(=O)c3cc(CC)ccc3o2)cc1	/	26%	10%
Cc1nnc(SCC(=O)Nc2ncc(Cc3ccc(F)cc3)s2)n1N	-5%	-3%	-7%
CCOc1ccccc1NS(=O)(=O)c1ccc2oc(=O)c3ncn(C)c3c2c1	/	20µM*	?
Cn1c(-c2ccc(Br)o2)nc2cc(Br)ccc21	6.3µM*	?	?
CC1CCN(c2nncc3ccccc23)CC1	-1%	-6%	6%
CCc1ccc(CNC(=O)C2CCCN(c3nn4cc(-c5ccc(F)cc5)nc4s3)C2)cc1 (centres undefined)	/	/	-13%
COc1ccc(-c2noc(-c3ccccc3-c3ccccc3)n2)cc1OC	-2%	-1%	10%
Cc1cc(NC(=O)C2CCN(S(=O)(=O)c3cccc4nsnc34)CC2)ccc1Br	/	14%	-5%
Cc1ccc(-n2ncc3c(NC4CCCCC4)ncnc32)cc1	/	7.9µM*	?
COC(=O)CN1C(=O)C(C)(C)c2cc(S(=O)(=O)Nc3ccc(Br)cc3F)ccc21	/	-33%	4%
Cc1cc(C)c(NC(=O)Cn2c(=O)n(CC(=O)NCc3ccccc3Cl)c(=O)c3sccc32)c(C)c1	/	-3%	16%
CCOc1ccc2nc(N3CCCC(C(=O)NCc4ccccc4Cl)C3)sc2c1 (centres undefined)	/	-56%	-12%
Oc1ccc(Cl)cc1Cc1cc(Cl)cc(Cc2cc(Cl)ccc2O)c1O	3%[11.4 µM]	1%[9.22 µM]	29%[9.22 µM]
SMILES	Luciferase inh	p53ts 39C kill	p53ts 32C kill
Cc1cc(C)nc(Nc2ccc(N3CCCC3)cc2)n1	?	-23%	-21%
c1ccc(-c2ccc(-c3nc(-c4cccnc4)no3)cc2)cc1	3.2µM*	-28%	?
O=C(O)CCC(=O)c1ccc2c(c1)OCCO2	-6%	1%	-1%
Cc1nc2c(ccc3nc(NC(=O)c4ccc5c(c4)OCCO5)sc32)s1	0.79µM*	3.2µM*	4µM*
Oc1c(Cl)cc(Cl)c2cccnc12	/	3.2µM*	?
COc1cccc(-c2nnc(Nc3nc4c(F)cccc4s3)o2)c1	13µM*	13µM*	?
O=c1[nH]c(SCc2c(Cl)c(Cl)c(Cl)c(Cl)c2Cl)nc(=S)[nH]1	3%[11.4 µM]	-1%[9.22 µM]	-15%[9.22 µM]
Cn1cccc1C(=O)N1CCC2(CCCN(Cc3nccs3)C2)CC1	-1%[11.4 µM]	-2%	-7%
Cc1ccc2scc(N3CCCC(C)C3)c(=O)c2c1 (centres undefined)	/	?	13µM*
O=C(CCC(=O)N1CC2CCCN2c2ccccc21)NCc1ccc(Cl)cc1 (centres undefined)	/	17%	10%
O=C(NCCN1CCOCC1)c1cc2c(=O)n3ccccc3nc2n1Cc1ccccc1	0%	19%	0%
O=C(c1cc(-c2ccc(Cl)cc2Cl)on1)N1CCOCC1	7.9µM*	10µM*	3.2µM*
CCOC(=O)c1sc(NC(=O)c2ccc(Cl)s2)cc1C	?	-23%	?
COc1ccc2nc(N3CCCC(C(=O)NCCCN4CCN(C)CC4)C3)sc2c1 (centres undefined)	?	10µM*	13µM*
CCOc1ccc(NS(=O)(=O)c2c(C)nc3sc(C)c(C)n3c2=O)cc1	/	-16%	-9%
CSc1ccc(CCNC(=O)Cn2ncn3c(cc4ccccc43)c2=O)cc1	/	-13%	3%
c1c2c(cc3sc(N4CCCCC4)nc13)OCO2	6.3µM*	10µM*	6.3µM*
CC(C)CC(=O)N(Cc1ccccc1)S(=O)(=O)c1ccc2c(c1)oc(=O)n2C	/	-23%	-2%
CC(C)c1ccc(NC(=O)C2CCCN(S(=O)(=O)c3ccc(Br)s3)C2)cc1 (centres undefined)	/	-10%	4%
COC(=O)N1CCC[C@@]2(CCN(c3ccccc3)C2)C1	-2%[11.4 µM]	-17%	-5%
C=Cc1ccc(Cn2c(C(=O)O)c(CNCc3cc(OC)ccc3OC)c3ccc(C)cc32)cc1	/	13µM*	?
CCN(Cc1ccccc1)Cc1c(O)ccc2c(=O)c(-c3ccccc3OC)c(C(F)(F)F)oc12	/	-8%	10%
CC(C)c1ccc(Cc2cn3cc(-c4cc5ccccc5oc4=O)nc3s2)cc1	/	-19%	7%
O=C(NCCN1CCCCC1)c1ccc(I)cc1	4%	-10%	-9%
O=C(COc1ccc(F)cc1)Nc1nccs1	13µM*	?	?
SMILES	Luciferase inh	p53ts 39C kill	p53ts 32C kill
COc1cc(OC)c(-c2cc(C(=O)NCc3ccc(F)cc3)c3c(-c4ccccc4)[nH]nc3n2)cc1OC	/	?	8.9µM*
N#Cc1c(NC(=O)c2ccc(Cn3cc(Br)cn3)o2)sc2c1CCCCCC2	1%	52%	28%
c1ccc2c(c1)CCN(c1nc3cc4c(cc3s1)OCO4)C2	4µM*	?	13µM*
CCOc1ccccc1Nc1nc(-c2cccc(Cl)c2)c2c(n1)-c1ccccc1OC2	/	13µM*	?
Cc1oc(-c2ccc(C(=O)N(C)Cc3ccccc3)cc2)nc1CN1CCc2ccccc21	/	-2%	11%
COc1ccc(C(=O)/C=C/Nc2cccc(C)n2)cc1OC	10µM*	/	/
CCn1cc2nc(SCc3ccccc3)n(Cc3ccc(C)cc3)c(=O)c2n1	/	54%	-1%
CC(CCc1ccccc1)NC(=O)Cn1ncc2c3ccccc3n(Cc3ccccc3)c2c1=O (centres undefined)	/	-15%	-4%
O=C(NCCN1CCCCC1)c1ccc(Cn2c(SCc3cccc(F)c3)nc3cccnc32)cc1	/	?	-10%
CC(=O)c1ccc(NC(=O)c2noc3c2CSc2ccccc2-3)cc1	/	-29%	-9%
COc1ccc(NC(=O)c2ccc3c(c2)OCO3)cc1Cl	3.2µM*	13µM*	5µM*
Cc1ccc2[nH]c(-c3ccccc3)cc(=O)c2c1	5µM*	5µM*	6.3µM*
COc1cc(C2NC(=O)N(C)C3=C2C(=O)N(c2ccccc2)C3)ccc1O (centres undefined)	/	24%	1%
Cc1ccc2nc(CSc3nnc(NC(=O)c4ccc(C(C)(C)C)cc4)s3)cc(=O)n2c1	/	-3%	0%
CCOCCCNS(=O)(=O)c1ccc2c(c1)CCN2C(C)=O	0%	-12%	4%
COc1ccc(C2CC(=O)N(Cc3ccc(F)cc3)c3ccccc3S2)cc1 (centres undefined)	/	-25%	6%

Bioassay records (PubChem BioAssay)
